Each sequence was assayed against PUM1 PUF domain R4-PHL (Homo sapiens, UniProt Q14671 828-1176, N971P;Q975L) (assay: yeast three-hybrid, YBZ-1, SC-Leu-His + 0.5 mM 3-AT, 4 days). Conditions: tags: N-Gal4 AD-HA kept; label: inside an RPR1-promoter hybrid RNA with tandem MS2 sites; ssRNA.
Procedure, shortened: (§1)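 A centromeric plasmid in strain YBZ-1 co-expressed Pumilio-1 PUF domain libraries, randomized at the three base-contacting residues of each repeat, with matching RNA elements; the strain carries a LexA–MS2 coat fusion and a HIS3 reporter. After four days on SC-Leu (input) or SC-Leu-His + 0.5 mM 3-AT (selection), the repeat regions were PCR-amplified and Illumina-sequenced. The interaction score is the log change in variant frequency from input to selection, using log2 and a pseudocount of 1 where absent.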

| Sequence | binding signal |
| --- | --- |
| GGCUAGAACUAGUGGAUCCCCCGGCGCCCGGCGGCUCGAGCCCGGGUAAGUGUAUAUAGUCUGCAUGCCGCCGGGCGCCAUGCCUGCAGGUCGACUCUAGAAAACAUG | 5.92 log2 enrichment (interaction score) |
| GGCUAGAACUAGUGGAUCCCCCGGCGCCCGGCGGCUCGAGCCCGGGUAAGUGUAAAUAGUCUGCAUGCCGCCGGGCGCCAUGCCUGCAGGUCGACUCUAGAAAACAUG | 5.53 log2 enrichment (interaction score) |
| GGCUAGAACUAGUGGAUCCCCCGGCGCCCGGCGGCUCGAGCCCGGGUAAGUGUACAUAGUCUGCAUGCCGCCGGGCGCCAUGCCUGCAGGUCGACUCUAGAAAACAUG | 3.73 log2 enrichment (interaction score) |

The sequences below were run against PUM1 PUF domain R1-RTV (Homo sapiens, UniProt Q14671 828-1176, S863R;R864T;Q867V) in the same assay as above. Conditions: tags: N-Gal4 AD-HA kept; label: inside an RPR1-promoter hybrid RNA with tandem MS2 sites; ssRNA.
Procedure, shortened: as §1

| Sequence | binding signal |
| --- | --- |
| GGCUAGAACUAGUGGAUCCCCCGGCGCCCGGCGGCUCGAGCCCGGGUAAGUGUAAAUCGUCUGCAUGCCGCCGGGCGCCAUGCCUGCAGGUCGACUCUAGAAAACAUG | 4.19 log2 enrichment (interaction score) |
| GGCUAGAACUAGUGGAUCCCCCGGCGCCCGGCGGCUCGAGCCCGGGUAAGUGUAAAUUGUCUGCAUGCCGCCGGGCGCCAUGCCUGCAGGUCGACUCUAGAAAACAUG | 3.33 log2 enrichment (interaction score) |
| GGCUAGAACUAGUGGAUCCCCCGGCGCCCGGCGGCUCGAGCCCGGGUAAGUGUAAAUGGUCUGCAUGCCGCCGGGCGCCAUGCCUGCAGGUCGACUCUAGAAAACAUG | 2.39 log2 enrichment (interaction score) |

Source: article PMC8384837, “Expanding the binding specificity for RNA recognition by a PUF domain”
